Screening results as filed in PubChem.
MCF10A rereplic: inducers of DNA re-replication in MCF 10A breast cells | Potency, µM (top dose mostly 46.1 µM), without a hit: at the top dose activity, positive = re-replication, most hits filed as activators | 350,000 compounds, 2.9% hits | MCF 10A DNA re-replication, Hoechst nuclear intensity, 48 h; note: % of control where 0% means no effect; nearly all actives have a fitted effect of over 50% in size
KB-3-1 tox: KB-3-1 parental cell cytotoxicity; KB-3-1 viability, CellTiter-Glo ATP luminescence, 72 h; 400,000 compounds, 1.4% hits; Potency, µM (top dose mostly 46.1 µM), most hits filed as cytotoxic; AID 1347075; note: % is set by controls: 0 for no effect and ±100 for the full control effect; nearly all actives have a fitted effect of over 60% in size
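Luminescent ATP read-out (CellTiter-Glo) measures survival of drug-naive KB-3-1 cells after 72 h compound exposure at 37 °C. Titration series was screened from lowest to highest concentration, with DMSO vehicle plates as background controls.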
KB-V1 MDR tox: KB-V1 MDR subline cytotoxicity | AID 1347076 | KB-V1 MDR cells viability, CellTiter-Glo, 72 h | 400,000 compounds, 3.4% hits | Potency, µM (titrated, usually from 46.1 µM), usual class: cytotoxic; note: % is set by controls: 0 for no effect and ±100 for the full control effect; nearly all actives have a fitted effect of over 60% in size
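KB-V1 MDR subline cells in DMEM (phenol-red free, 10% FBS) exposed to compounds in qHTS concentration series for 72 h at 37 degrees C. Viability read by CellTiter-Glo luminescence; concentration-effect curves fitted after normalization and correction.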
TSG101-PTAP inh: blocks PTAP/TSG101 interaction to inhibit HIV-1 budding | Q99816 | Fluorescence polarization, FITC-PTAP peptide / Tsg101 binding | Potency, µM (top dose mostly 115 µM), for the others: at the highest dose activity change, negative = inhibition, hits mostly inhibitors | 340,000 tested, under 10 active; active = well fitted inhibition curve with a large enough effect in the main read-out, with a control signal flat, not every such curve was filed as active; inconclusive = small, poorly fitted or top-dose-only effect, or effect the other way, or a change in a side signal; inactive = no such curve, though single readings can be large or run the other way; note: % of control where 0% means no effect
Target sequence (Q99816 whole entry, looked up): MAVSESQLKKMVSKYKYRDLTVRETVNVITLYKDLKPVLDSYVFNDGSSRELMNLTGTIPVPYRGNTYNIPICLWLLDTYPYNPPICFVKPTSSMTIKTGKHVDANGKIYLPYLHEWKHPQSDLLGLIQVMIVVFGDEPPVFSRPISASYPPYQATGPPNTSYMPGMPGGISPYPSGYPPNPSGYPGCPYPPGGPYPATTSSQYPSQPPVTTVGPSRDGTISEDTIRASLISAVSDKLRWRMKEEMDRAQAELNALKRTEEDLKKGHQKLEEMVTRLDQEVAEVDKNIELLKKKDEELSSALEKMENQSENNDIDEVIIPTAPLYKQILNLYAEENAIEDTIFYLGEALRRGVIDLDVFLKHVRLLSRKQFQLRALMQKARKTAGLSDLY
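Compounds were pin-transferred onto Tsg101 binding domain (10 uM final) in HEPES pH 7.5 buffer, then FITC-PTAP peptide was added at 50 nM final. After 20 min at RT, polarization reported peptide displacement across a qHTS concentration series.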
PINK1 modulator: changes PINK1 expression | PINK1 immunofluorescence, high-content cytometry, 24 h | Potency, µM (top dose mostly 76.6 µM), without a hit: at the highest dose activation (PINK1 increase), usual class: activators | 410,000 compounds, 0.2% hits; active = well fitted activation curve with a large enough effect; inconclusive = small, poorly fitted or top-dose-only effect; cell line not stated here; note: % of control where 0% means no effect; nearly all actives have a fitted effect of over 65% in size
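Decision-based qHTS: stable cells, 24 h exposure to five compound concentrations, CCCP as control. Fixed cells stained for PINK1 plus nuclear, mitochondrial and cell markers, cytometer read.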
SW480 rereplic: DNA re-replication induction in SW480 cells; Potency, µM (series often up to 46.1 µM), without a hit: top-dose re-replication activation, most hits filed as activators; SW480 DNA re-replication, Hoechst DNA content imaging, 48 h; 340,000 compounds, 1.8% hits; note: % of control where 0% means no effect; nearly all actives have a fitted effect of over 55% in size
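Cells (250 per well) received 23 nL compound or DMSO by pin tool and were kept 48 hr at 37 C, 5% CO2. Nuclei were then stained with Hoechst for 40 min and scanned for DNA content.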
* hit, by the source's call; [ ] = dose if it differs, or a comment. This is a sample that favours compounds with a hit; in the whole collection about 6.8% have one here. Unless noted, calls come from the whole dose curve; as a rule, active = well fitted curve in the direction sought with a large enough effect; inconclusive = small, poorly fitted or top-dose-only effect, or another doubt; inactive = no such curve, though single readings can be large; an effect the other way counts as inactive or inconclusive. Potency is the fitted concentration of half-maximal effect.

How did Cc1ccc(C(=O)N(Cc2ccc(N(C)C)cc2)CC2CCCO2)cc1 (stereo not given) do in these assays?
PINK1 modulator: -1%

Results for CCN(Cc1ccccc1)C(=O)c1cc(-c2ccccc2)n[nH]1 ?
KB-3-1 tox: inactive; KB-V1 MDR tox: inactive; PINK1 modulator: 0%

Results for COCCOC(=O)c1[nH]c2c(c1C)C(=O)CC(c1ccc(F)cc1)C2 (stereo not given) ?
MCF10A rereplic: inconclusive; KB-3-1 tox: 7.3µM*; KB-V1 MDR tox: inconclusive; TSG101-PTAP inh: -2%; PINK1 modulator: 10%; SW480 rereplic: inconclusive

What do the screens show for `O=C(c1cc(COc2ccc(F)cc2Cl)on1)N1CCCCCC1`?
MCF10A rereplic: inconclusive; KB-3-1 tox: inactive; KB-V1 MDR tox: inactive; TSG101-PTAP inh: 2%; PINK1 modulator: -1%; SW480 rereplic: 9%

What do the screens show for `CCOc1ccc(CCNC(=O)Cn2ncc3c([nH]c4ccccc43)c2=O)cc1OCC`?
KB-3-1 tox: inactive; KB-V1 MDR tox: inactive; PINK1 modulator: 0%

Results for CCOC(=O)C1CCN(C(=O)c2cc3sc(C)cc3n2C)CC1 ?
KB-3-1 tox: inactive; KB-V1 MDR tox: inconclusive; PINK1 modulator: -1%

How did CC1Cc2ccccc2N1C(=S)Nc1ccc(S(N)(=O)=O)cc1 (stereo not given) do in these assays?
MCF10A rereplic: 8%; KB-3-1 tox: inconclusive; KB-V1 MDR tox: 18µM*; TSG101-PTAP inh: -8%; PINK1 modulator: -1%; SW480 rereplic: -1%

What do the screens show for `Cn1nc(C(F)(F)F)c(/C=N/OC(=O)c2ccccc2Cl)c1SCc1ccccc1Cl`?
MCF10A rereplic: 23%; KB-3-1 tox: inconclusive; KB-V1 MDR tox: inconclusive; TSG101-PTAP inh: -7%; PINK1 modulator: 1%; SW480 rereplic: inconclusive

Results for N/C(=N\OC(=O)N1CCOCC1)c1ccc(Cl)cc1 ?
MCF10A rereplic: inconclusive; KB-3-1 tox: inconclusive; KB-V1 MDR tox: inactive; TSG101-PTAP inh: 1%; PINK1 modulator: -1%; SW480 rereplic: inconclusive

What do the screens show for `Cc1cc(C)c(S(=O)(=O)/N=C2\C=C(NS(=O)(=O)c3ccccc3)C(=O)c3ccccc32)c(C)c1`?
MCF10A rereplic: 14%; KB-3-1 tox: inactive; KB-V1 MDR tox: inactive; TSG101-PTAP inh: -8%; PINK1 modulator: 0%; SW480 rereplic: -6%

How did Cc1ccc(Sc2c([N+](=O)[O-])c(=O)n(C)c3ccccc23)cc1 do in these assays?
MCF10A rereplic: 5.8µM*; KB-3-1 tox: inconclusive; KB-V1 MDR tox: inactive; TSG101-PTAP inh: -8%; PINK1 modulator: 1%; SW480 rereplic: 4%

How did c1ccc(Cn2c(CNc3nc4ccccc4n3CCN3CCOCC3)nc3ccccc32)cc1 do in these assays?
MCF10A rereplic: 27%; KB-3-1 tox: inactive; KB-V1 MDR tox: 8.2µM*; TSG101-PTAP inh: -4%; PINK1 modulator: -3%[38.3 µM]; SW480 rereplic: 7%

How did COc1ccc(CN(C(=O)c2oc3ccccc3c2C)C2CCS(=O)(=O)C2)cc1OC (stereo not given) do in these assays?
MCF10A rereplic: 13%; KB-3-1 tox: inactive; KB-V1 MDR tox: inactive; TSG101-PTAP inh: -6%; PINK1 modulator: 1%; SW480 rereplic: -5%

What do the screens show for `CC(=O)c1sc2c(c1OC(=O)c1ccc(Cl)cc1)c(=O)n(-c1ccccc1)c(=S)n2-c1ccccc1`?
MCF10A rereplic: inconclusive; KB-3-1 tox: inconclusive; KB-V1 MDR tox: 15µM*; TSG101-PTAP inh: 0%; PINK1 modulator: 18%; SW480 rereplic: 1%

What do the screens show for `CC(=O)c1c(N2CCN(Cc3ccccc3)CC2)nc(=S)n(Cc2ccccc2)c1C`?
MCF10A rereplic: 15%; KB-3-1 tox: inconclusive; KB-V1 MDR tox: 2.9µM*; TSG101-PTAP inh: 2%; PINK1 modulator: 19%; SW480 rereplic: inconclusive

Results for CC(=O)Nc1ccc(-c2cn3cc(C)ccc3n2)cc1 ?
MCF10A rereplic: 2%; KB-3-1 tox: inactive; KB-V1 MDR tox: 16µM*; TSG101-PTAP inh: -4%; PINK1 modulator: 2%; SW480 rereplic: 2%

What do the screens show for `CCOC(=O)c1c(-c2cccs2)csc1NC(=O)COC(=O)c1c(C)noc1C`?
MCF10A rereplic: inconclusive; KB-3-1 tox: inactive; KB-V1 MDR tox: 21µM*; TSG101-PTAP inh: -3%; PINK1 modulator: 23%[38.3 µM]; SW480 rereplic: 6%

How did Cc1cc(C)c2c(=N)c3ccccc3n(CCCCCCCCn3c4ccccc4c(=N)c4c(C)cc(C)nc43)c2n1 do in these assays?
MCF10A rereplic: inconclusive; KB-3-1 tox: inconclusive; KB-V1 MDR tox: inactive; TSG101-PTAP inh: -1%; PINK1 modulator: -2%; SW480 rereplic: 23µM*

Results for CCOc1ccc(NC(=O)CN2C(=O)C3(SCC(=O)N3c3ccc(F)cc3)c3ccccc32)cc1 (stereo not given) ?
KB-3-1 tox: inactive; KB-V1 MDR tox: inactive; PINK1 modulator: -4%

What do the screens show for `COc1ccc(NC(=O)c2cc(C(C)C)on2)cc1OC`?
MCF10A rereplic: 21%; KB-3-1 tox: inactive; KB-V1 MDR tox: 21µM*; TSG101-PTAP inh: -6%; PINK1 modulator: 5%[38.3 µM]; SW480 rereplic: -2%

What do the screens show for `Cc1ccc(C)c(N2CCN(C(=O)CC3Sc4ccccc4NC3=O)CC2)c1` (stereo not given)?
MCF10A rereplic: inconclusive; KB-3-1 tox: inconclusive; KB-V1 MDR tox: 16µM*; TSG101-PTAP inh: -1%; PINK1 modulator: -1%; SW480 rereplic: 6%

What do the screens show for `CC1CCN(c2nc3c(c(=O)n(C)c(=O)n3C)n2CCSc2nc3ccccc3s2)CC1`?
MCF10A rereplic: inconclusive; KB-3-1 tox: inconclusive; KB-V1 MDR tox: 15µM*; TSG101-PTAP inh: -5%; PINK1 modulator: 0%; SW480 rereplic: 12%

What do the screens show for `COC(=O)c1cc(=O)n(Cc2ccco2)c(=Nc2ccc(F)c(Cl)c2)s1`?
MCF10A rereplic: 7.3µM*; KB-3-1 tox: 18µM*; KB-V1 MDR tox: inconclusive; TSG101-PTAP inh: -4%; PINK1 modulator: 1%; SW480 rereplic: inconclusive

What do the screens show for `O=C(Nc1cccc(C(=O)Nc2cccc(Br)c2)c1)c1ccccc1`?
MCF10A rereplic: inconclusive; KB-3-1 tox: inconclusive; KB-V1 MDR tox: inactive; TSG101-PTAP inh: -2%; PINK1 modulator: 4%; SW480 rereplic: -12%

Results for CCOC(=O)C1CCCCN1C(=O)c1ccc(-n2cc(NC(=O)c3cccnc3)cn2)cc1 (stereo not given) ?
PINK1 modulator: 0%

Results for CCOc1ccc(S(=O)(=O)Nc2cccc(OC)c2)c2cccnc12 ?
KB-3-1 tox: inactive; KB-V1 MDR tox: inactive; PINK1 modulator: 3%

Results for CCN(CC)c1ccc(C=C2C(=O)OC(c3ccccc3)OC2=O)cc1 (stereo not given) ?
MCF10A rereplic: 2%; KB-3-1 tox: inactive; KB-V1 MDR tox: inactive; TSG101-PTAP inh: -3%; PINK1 modulator: 2%; SW480 rereplic: 5%
